This passage reports outcome results from PubChem BioAssay AID743148 (Broad Institute, 2013).

The source made the active and inactive calls.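 The calls were made as follows: active = fitted half-maximal signal loss reached at or below twice the highest valid dose tested; inconclusive = flat curve with 30 to 70% loss, or a poor fit; inactive = the rest, including signal gain.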

A short description of this experiment: viability loss in HepG2 liver cells – cell-based, CellTiter-Glo luminescence, dry powder, set 4, cytotoxicity control, dose response (AID 743148). (In ATP-based viability assays light output follows the ATP content of the culture.)

Take `CC(=O)Nc1ccc(C2=NNC(=O)C[C@H]2C)cc1[N+](=O)[O-]`: the result was inactive.

On to `Cn1c(NC(=O)c2ccccc2)nc2ccccc21`, for which the result was inactive.

With `C[C@@H]1CC(=O)NN=C1c1ccc(C2CCCCC2)cc1`, the result was inactive.

As for `COc1cc2c(cc1OC)-c1cc(=Nc3c(C)cc(C)cc3C)n(C)c(=O)n1CC2`, the outcome was inactive.

As for `O=C1CN2Cc3c(ccc(Cl)c3Cl)N=C2N1`, the call was inactive.

Regarding `C[C@@H]1CC(=O)NN=C1c1ccc(-c2cncnc2)cc1`, the compound was called inactive.

As for `C[C@@H]1CC(=O)NN=C1c1ccc(N2CCOCC2)cc1`, the call was inactive.

Regarding `C[C@@H]1CC(=O)NN=C1c1ccc(Cl)cc1`, the outcome was inactive.

As for `C[C@@H]1CC(=O)NN=C1c1ccc(F)c(F)c1`, the call was inactive.

`CCN(CC)c1ccc(C2=NNC(=O)CC2C)cc1[N+](=O)[O-]` (stereo not drawn): the outcome was inactive.

For the compound `C[C@@H]1CC(=O)NN=C1c1ccc(N2CCOCC2)c(F)c1`, the result was inactive.

With `C[C@H]1CC(=O)NN=C1c1ccc(N2CCOCC2)c(F)c1`, the compound was called inactive.

`CCN1N=C(c2ccc(N(CC)CC)cc2)[C@H](C)CC1=O`: the compound was classed as inactive.
